Assay results from the supplement of paper PMC10811239.

system: LEGO organoid PTN (PTEN-/-; TP53-/-; NF1-/-); assay: bioluminescence (viable cell) signal fold change after vs before treatment, normalised to DMSO (ratio); higher = more tumour cell growth / less inhibition; settings: 10 µM; treatment time 6 days
Description: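 Luc2-labelled iPSC-derived glioblastoma-like organoids (LEGOs, genotypes PT = PTEN-/-;TP53-/-, PTCC = plus CDKN2A/B-/-, PTN = plus NF1-/-) were treated with 10 uM drug for 6 days (applied every other day) at 37 C. Bioluminescence imaging was done before treatment and 2 days after the last dose. BLI signals were normalised to the DMSO control on the same day and then to the pre-treatment signal (N=3).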

| SMILES | bioluminescence |
| --- | --- |
| Cc1oncc1C(=O)Nc1ccc(C(F)(F)F)cc1 [Leflunomide] | 3.5 |
| CO[C@H]1/C=C/O[C@@]2(C)Oc3c(C)c(O)c4c(O)c(c(/C=N/N5CCN(C6CCCC6)CC5)c(O)c4c3C2=O)NC(=O)/C(C)=C\C=C\[C@H](C)[C@H](O)[C@@H](C)[C@@H](O)[C@@H](C)[C@H](OC(C)=O)[C@@H]1C [Rifapentine] | 1.39 |
| FC(F)(F)C(Cl)Br (centres undefined) [Anestan] | 1.3 |
| Cc1cc(C)nc(NS(=O)(=O)c2ccc(N)cc2)n1 [Sulfamethazine] | 1.03 |
| CO[C@H]1/C=C/O[C@@]2(C)Oc3c(C)c(O)c4c(O)c(c(/C=N/N5CCN(C)CC5)c(O)c4c3C2=O)NC(=O)/C(C)=C\C=C\[C@H](C)[C@H](O)[C@@H](C)[C@@H](O)[C@@H](C)[C@H](OC(C)=O)[C@@H]1C [Rifampicin] | 0.579 |
| CC(C)c1c(C(=O)Nc2ccccc2)c(-c2ccccc2)c(-c2ccc(F)cc2)n1CC[C@@H](O)C[C@@H](O)CC(=O)[O-].CC(C)c1c(C(=O)Nc2ccccc2)c(-c2ccccc2)c(-c2ccc(F)cc2)n1CC[C@@H](O)C[C@@H](O)CC(=O)[O-].[Ca+2] [Atorvastatin Calcium] | 0.0875 |
| Nc1nnc(-c2cccc(Cl)c2Cl)c(N)n1 [Lamotrigine] | 0.446 |
| NCC[C@H](O)C(=O)N[C@@H]1C[C@H](N)[C@@H](O[C@H]2O[C@H](CN)[C@@H](O)[C@H](O)[C@H]2O)[C@H](O)[C@H]1O[C@H]1O[C@H](CO)[C@@H](O)[C@H](N)[C@H]1O.O=S(=O)(O)O.O=S(=O)(O)O [Amikacin disulfate] | 0.614 |
| CCOc1nc2cccc(C(=O)O)c2n1Cc1ccc(-c2ccccc2-c2nn[nH]n2)cc1 [Candesartan] | 2.99 |
| CCCCOc1ccc(C(=O)CCN2CCCCC2)cc1.Cl [Dyclonine hydrochloride] | 1.13 |
| O=c1[nH]c(=O)n(C2CCCO2)cc1F (centres undefined) [Tegafur] | 0.727 |
| CCC(CC)O[C@@H]1C=C(C(=O)O)C[C@H](N)[C@H]1NC(C)=O [Oseltamivir acid] | 1.58 |
| CN(C)C(=N)NC(=N)N [Metformin] | 2.37 |
| CO/N=C(\C(=O)N[C@@H]1C(=O)N2C(C(=O)[O-])=C(COC(C)=O)CS[C@H]12)c1csc(N)n1.[Na+] [Cefotaxime sodium] | 0.707 |
| Cc1ccnc2c1NC(=O)c1cccnc1N2C1CC1 [Nevirapine] | 1.73 |
| C=CC(=O)N1CCC[C@@H](n2nc(-c3ccc(Oc4ccccc4)cc3)c3c(N)ncnc32)C1 [Ibrutinib] | 1.26 |
| C[N+](C)(C)CCO.[Cl-] [Choline chloride] | 2.09 |
| CO[C@H]1C(=O)[C@]2(C)[C@@H](OC)C[C@H]3OC[C@@]3(OC(C)=O)[C@H]2[C@H](OC(=O)c2ccccc2)[C@]2(O)C[C@H](OC(=O)[C@H](O)[C@@H](NC(=O)OC(C)(C)C)c3ccccc3)C(C)=C1C2(C)C [Cabazitaxel] | 0.429 |
| OC[C@H]1O[C@@H](n2cnc3c2NC=NC[C@H]3O)C[C@@H]1O [Pentostatin] | 1.59 |
| CCN(CC)CCNC(=O)c1c(C)[nH]c(/C=C2\C(=O)Nc3ccc(F)cc32)c1C [Sunitinib] | 0.687 |

| SMILES | bioluminescence |
| --- | --- |
| CC[C@@]1(O)C(=O)OCc2c1cc1n(c2=O)Cc2cc3c(CN(C)C)c(O)ccc3nc2-1.Cl [Topotecan hydrochloride] | 0.171 |
| Nc1cccc2c1CN(C1CCC(=O)NC1=O)C2=O (centres undefined) [Lenalidomide] | 3.63 |
| NNC(=O)c1ccncc1 [Isoniazid] | 1.06 |
| CCN(CC)CC(=O)Nc1c(C)cccc1C.Cl [Lidocaine hydrochloride] | 1.08 |
| CNC(=O)c1cc(Oc2ccc(NC(=O)Nc3ccc(Cl)c(C(F)(F)F)c3)cc2)ccn1.Cc1ccc(S(=O)(=O)O)cc1 [Sorafenib tosylate] | 0.504 |
| COc1ccccc1Oc1c(NS(=O)(=O)c2ccc(C(C)(C)C)cc2)nc(-c2ncccn2)nc1OCCO [Bosentan] | 1.28 |
| CC(C)NCC(O)COc1ccc(CC(N)=O)cc1 (centres undefined) [Atenolol] | 0.649 |
| NC(=O)c1ncn([C@@H]2O[C@H](CO)[C@@H](O)[C@H]2O)n1 [Ribavirin] | 0.822 |
| C[C@]12C=CC(=O)C=C1CC[C@@H]1[C@@H]2C(=O)C[C@@]2(C)[C@H]1CC[C@]2(O)C(=O)CO [Prednisone] | 1.29 |
| CCc1c(C)[nH]c2c1C(=O)C(CN1CCOCC1)CC2.Cl (centres undefined) [Molindone hydrochloride] | 1.2 |
| COc1ccc(CNc2nc(N3CCC[C@H]3CO)ncc2C(=O)NCc2ncccn2)cc1Cl [Avanafil] | 1.11 |
| CS(=O)(=O)CCNCc1ccc(-c2ccc3ncnc(Nc4ccc(OCc5cccc(F)c5)c(Cl)c4)c3c2)o1.Cc1ccc(S(=O)(=O)O)cc1.Cc1ccc(S(=O)(=O)O)cc1 [Lapatinib Ditosylate] | 0.778 |
| C[C@]12C=CC(=O)C=C1CC[C@@H]1[C@@H]2[C@@H](O)C[C@@]2(C)[C@H]1CC[C@]2(O)C(=O)CO [Prednisolone] | 1.71 |
| CC(C)Oc1ccc(-c2nc(-c3cccc4c3CC[C@@H]4NCCO)no2)cc1C#N [Ozanimod] | 0.741 |
| COc1cc(C(=O)NCc2ccc(OCCN(C)C)cc2)cc(OC)c1OC.Cl [Trimethobenzamide hydrochloride] | 0.646 |
| FC(F)(F)c1ccc(CNc2ccc(Cc3c[nH]c4ncc(Cl)cc34)cn2)cn1 [Pexidartinib] | 0.351 |
| CCCN(CCC)S(=O)(=O)c1ccc(C(=O)O)cc1 [Probenecid] | 1.62 |
| Nc1nc(=O)c2c(CCc3ccc(C(=O)N[C@@H](CCC(=O)[O-])C(=O)[O-])cc3)c[nH]c2[nH]1.Nc1nc(=O)c2c(CCc3ccc(C(=O)N[C@@H](CCC(=O)[O-])C(=O)[O-])cc3)c[nH]c2[nH]1.O.O.O.O.O.[Na+].[Na+].[Na+].[Na+] [Pemetrexed Disodium Hydrate] | 1.05 |
| CC(C)(C)c1cc(C(C)(C)C)c(NC(=O)c2c[nH]c3ccccc3c2=O)cc1O [Ivacaftor] | 0.603 |
